Source: the supplement of paper PMC12494721
Where a name gives a salt, the structure may show the parent alone.

Columns and labels:
Conditions in all cases: 20 µM; incubation time: 27 h, anaerobic, 37 °C;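 for the amine columns active = adjusted P below 0.05 in both replicates with a change the same way and a mean fold change under 0.8 or over 1.25; inactive = the rest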
[1] = tested on: Clostridium sporogenes DSM 1664; assay: growth (OD595) fold change vs plate DMSO controls (fold change (ratio)); higher = more growth
Summary of the method: (§1)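 Anaerobic 27 h, 37 °C mGAM 96-well cultures were shaken, then read for absorbance at 595 nm. Values were blank-subtracted and corrected for compound background using 20 µM compound solutions in water. A calibration factor of 5 converted them to OD. Growth is the fold change versus the median of plate DMSO controls. Fold changes above 1.5 were set to NA, and values are the mean of 2 biological replicates.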

Escherichia coli IAI1 [2] = assay: as above
Summary of the method: as §1

[3] = tested on: Klebsiella aerogenes DSM 30053; assay: as above
Summary of the method: as §1

[4] = tested on: Ruminococcus gnavus DSM 108212; assay: as above
Summary of the method: as §1

[5] = tested on: Klebsiella aerogenes DSM 30053; assay: fold change of Histamine concentration vs plate DMSO controls (fold change (ratio)); higher = more amine produced, active = hit call of the paper (significant change in both replicates, either direction)
Summary of the method: (§2)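 Anaerobic mGAM cultures of four gut bacterial strains were grown at 37 °C for 27 h in 80 µL wells, starting at OD 0.1 before 1:1 dilution. Compounds were at 20 µM final (sweeteners 50 µM). Whole cultures were extracted with cold acetonitrile/methanol containing 0.1% formic acid and centrifuged. Amines were quantified by LC–triple-quadrupole MS (dynamic MRM) against external calibration curves and drift-corrected within batch. Each value is the fold change versus plate DMSO controls, averaged over 2 biological replicates.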

[6] = tested on: Clostridium sporogenes DSM 1664; assay: fold change of Tryptamine concentration vs plate DMSO controls (fold change (ratio)); higher = more amine produced, active = hit call of the paper (significant change in both replicates, either direction)
Summary of the method: as §2

[7] = tested on: Ruminococcus gnavus DSM 108212; assay: as above
Summary of the method: as §2

Escherichia coli IAI1 [8] = assay: fold change of Putrescine concentration vs plate DMSO controls (fold change (ratio)); higher = more amine produced, active = hit call of the paper (significant change in both replicates, either direction)
Summary of the method: as §2

[9] = tested on: Klebsiella aerogenes DSM 30053; assay: as above
Summary of the method: as §2

Escherichia coli IAI1 [10] = assay: fold change of Cadaverine concentration vs plate DMSO controls (fold change (ratio)); higher = more amine produced, active = hit call of the paper (significant change in both replicates, either direction)
Summary of the method: as §2

[11] = tested on: Klebsiella aerogenes DSM 30053; assay: as above
Summary of the method: as §2

[12] = tested on: Ruminococcus gnavus DSM 108212; assay: fold change of 2-Phenylethylamine concentration vs plate DMSO controls (fold change (ratio)); higher = more amine produced, active = hit call of the paper (significant change in both replicates, either direction)
Summary of the method: as §2

Structure (SMILES)	growth [1]	growth (Escherichia coli IAI1 [2])	growth [3]	growth [4]	fold change of Histamine concentration [5]	fold change of Tryptamine concentration [6]	fold change of Tryptamine concentration [7]	fold change of Putrescine concentration (Escherichia coli IAI1 [8])	fold change of Putrescine concentration [9]	fold change of Cadaverine concentration (Escherichia coli IAI1 [10])	fold change of Cadaverine concentration [11]	fold change of 2-Phenylethylamine concentration [12]
CCSC(C)CC1CC(=O)C(/C(CC)=N/OC/C=C/Cl)=C(O)C1 (mixture of isomers)	0.928	1.04	0.988	0.939	1.02 (inactive)	1.01 (inactive)	1.03 (inactive)	1.02 (inactive)	0.996 (inactive)	1 (inactive)	1.01 (inactive)	0.99 (inactive)
CCC(C)(C)C(=O)OC1=C(c2ccc(Cl)cc2Cl)C(=O)OC12CCCCC2	1.09	1.08	1.01	1.05	0.967 (inactive)	1.05 (inactive)	1.03 (inactive)	1.02 (inactive)	0.996 (inactive)	0.997 (inactive)	1.03 (inactive)	1.05 (inactive)
Oc1ccc(Cc2ccc(O)cc2)cc1 [Bisphenol F]	0.945	1.12	0.989	1.03	1.06 (inactive)	1.11 (inactive)	1.15 (inactive)	1.04 (inactive)	0.986 (inactive)	1.03 (inactive)	1.09 (inactive)	1.48 (inactive)
CCCC(C)(COC(N)=O)COC(=O)NC(C)C (centres undefined) [Carisoprodol]	1.03	1.01	1.01	0.919	1.03 (inactive)	1.01 (inactive)	1.02 (inactive)	1.02 (inactive)	1 (inactive)	1.02 (inactive)	1 (inactive)	1.05 (inactive)
CCc1cccc(C)c1N(C(=O)CCl)[C@@H](C)COC	1.01	1.01	0.995	0.912	1.01 (inactive)	1.07 (inactive)	1.01 (inactive)	1.02 (inactive)	0.999 (inactive)	0.998 (inactive)	0.997 (inactive)	1.04 (inactive)
Cc1cc(C(C#N)c2ccc(Cl)cc2)c(Cl)cc1NC(=O)c1cc(I)cc(I)c1O (centres undefined)	0	0.947	1	0.156	1.07 (inactive)	0.0183 (active)	0.104 (active)	1.07 (inactive)	1.03 (inactive)	1.29 (active)	1.01 (inactive)	0.11 (active)
CC1(C(=O)Nc2ccc(O)c(Cl)c2Cl)CCCCC1	0.939	1.02	1	1.22	0.992 (inactive)	0.999 (inactive)	0.96 (inactive)	0.992 (inactive)	0.99 (inactive)	1.03 (inactive)	1 (inactive)	0.987 (inactive)
CCNC1(c2cccs2)CCCCC1=O (centres undefined) [Tiletamine hydrochloride]	1.04	1	0.995	1.15	1.03 (inactive)	1.04 (inactive)	1.02 (inactive)	0.955 (inactive)	1.01 (inactive)	0.995 (inactive)	1.01 (inactive)	1 (inactive)
CC(C)N(C(=O)COc1nnc(C(F)(F)F)s1)c1ccc(F)cc1	0.961	0.973	1.01	0.978	1.02 (inactive)	1.01 (inactive)	0.886 (inactive)	1 (inactive)	1 (inactive)	1.02 (inactive)	0.989 (inactive)	0.832 (inactive)
C[C@]12CC[C@H](O)C[C@@H]1CC[C@@H]1[C@@H]2CC[C@]2(C)C(=O)CC[C@@H]12 [Epiandrosterone]	1.01	1.01	0.974	0.678	1.04 (inactive)	0.953 (inactive)	0.973 (inactive)	0.99 (inactive)	1.02 (inactive)	1.02 (inactive)	1 (inactive)	0.962 (inactive)
ClC1C(Cl)C(Cl)C(Cl)C(Cl)C1Cl (centres undefined)	1.06	1	1	1.14	0.984 (inactive)	0.972 (inactive)	0.98 (inactive)	1 (inactive)	1 (inactive)	1.02 (inactive)	0.994 (inactive)	0.979 (inactive)
c1ccc2c(c1)ccc1c3ccccc3sc21 [Benzo[b]naphtho[2,1-d]thiophene]	0.989	0.988	1.11	1.07	1.02 (inactive)	0.962 (inactive)	1.01 (inactive)	1.01 (inactive)	1.03 (inactive)	0.992 (inactive)	1.01 (inactive)	0.99 (inactive)
CC(C)N(C)S(=O)(=O)NC(=O)c1cc(-n2c(=O)cc(C(F)(F)F)n(C)c2=O)c(F)cc1Cl	0.954	0.981	1	1.03	0.99 (inactive)	1.03 (inactive)	0.884 (inactive)	0.983 (inactive)	0.985 (inactive)	1.01 (inactive)	0.993 (inactive)	0.819 (inactive)
CCC(=O)O[C@@](Cc1ccccc1)(c1ccccc1)[C@@H](C)CN(C)C [Levopropoxyphene napsylate]	1.06	1.03	1.05	1.18	0.942 (inactive)	1.04 (inactive)	1.01 (inactive)	1.03 (inactive)	1 (inactive)	1.03 (inactive)	1.01 (inactive)	1.03 (inactive)
NCC(O)c1ccc(O)cc1 (centres undefined) [Octopamine hydrochloride]	0.798	1.03	0.986	0.994	1.04 (inactive)	1.04 (inactive)	0.937 (inactive)	1.11 (inactive)	1.02 (inactive)	1.01 (inactive)	1 (inactive)	0.875 (inactive)
N#Cc1c[nH]cc1-c1cccc2c1OC(F)(F)O2	0.873	0.959	0.984	1.17	1.01 (inactive)	1.03 (inactive)	0.939 (inactive)	0.993 (inactive)	0.977 (inactive)	1.08 (inactive)	0.981 (inactive)	0.972 (inactive)
Cc1c(COC(=O)[C@@H]2[C@H](/C=C(\Cl)C(F)(F)F)C2(C)C)cccc1-c1ccccc1 (racemic)	1.05	1.09	0.978	1.13	1.02 (inactive)	0.975 (inactive)	1.03 (inactive)	1 (inactive)	0.953 (inactive)	0.864 (inactive)	0.989 (inactive)	1.07 (inactive)
COP(=S)(OC)Oc1ccc(SC)c(C)c1	1.1	1.09	0.997	0.973	0.959 (inactive)	1.02 (inactive)	1.08 (inactive)	0.971 (inactive)	0.989 (inactive)	0.98 (inactive)	1.04 (inactive)	1.12 (inactive)
CC1(C)C(C=C(Cl)Cl)C1C(=O)OC(C#N)c1cccc(Oc2ccccc2)c1 (mixture of isomers)	1.13	1.01	0.982	1.04	1.02 (inactive)	0.975 (inactive)	1.02 (inactive)	0.971 (inactive)	1.02 (inactive)	0.994 (inactive)	1.01 (inactive)	1 (inactive)
CC(Cc1ccc(O)cc1)NCC(O)c1cc(O)cc(O)c1 (centres undefined) [Fenoterol hydrobromide]	1	1	1.01	1.21	1.06 (inactive)	0.982 (inactive)	1.04 (inactive)	1.02 (inactive)	1.04 (inactive)	0.983 (inactive)	0.991 (inactive)	1.04 (inactive)
C[C@]12CCC(=O)C=C1C=C[C@@H]1[C@@H]2CC[C@@]2(C)[C@H]1CC[C@@]2(O)CCC(=O)O [Canrenoic acid potassium salt]	1.1	1	1.02	0.902	0.964 (inactive)	1.05 (inactive)	1.06 (inactive)	1.02 (inactive)	0.98 (inactive)	0.997 (inactive)	0.996 (inactive)	1.09 (inactive)
COC(=O)NC(=S)Nc1ccccc1NC(=S)NC(=O)OC	1.11	1.02	0.97	0.994	0.974 (inactive)	1.02 (inactive)	0.971 (inactive)	0.954 (inactive)	0.972 (inactive)	0.974 (inactive)	1.01 (inactive)	0.936 (inactive)
CCCCN(CCCC)SN(C)C(=O)Oc1cccc2c1OC(C)(C)C2	1.06	1.03	1.01	0.993	1.01 (inactive)	0.965 (inactive)	1.01 (inactive)	1.05 (inactive)	1.02 (inactive)	1.03 (inactive)	0.998 (inactive)	0.987 (inactive)
COC[C@@H](NC(C)=O)C(=O)NCc1ccccc1 [Lacosamide]	1.07	1.01	1.06	0.96	1.08 (inactive)	1 (inactive)	1.04 (inactive)	1.01 (inactive)	1.02 (inactive)	1 (inactive)	1 (inactive)	1.07 (inactive)
CC1(C)[C@H](C(=O)O[C@H](C#N)c2cccc(Oc3ccccc3)c2)[C@@H]1C=C(Br)Br	1.12	0.981	0.998	1.02	1.02 (inactive)	0.958 (inactive)	0.967 (inactive)	0.983 (inactive)	1.01 (inactive)	0.989 (inactive)	1 (inactive)	0.915 (inactive)
Cc1cc(C)c(C2=C(OC(=O)CC(C)(C)C)C3(CCCC3)OC2=O)c(C)c1	0.884	1.02	1.01	0.937	1 (inactive)	0.972 (inactive)	1.01 (inactive)	1.01 (inactive)	1.02 (inactive)	0.983 (inactive)	0.999 (inactive)	1.01 (inactive)
CN1CCN(C(=O)OC2c3nccnc3C(=O)N2c2ccc(Cl)cn2)CC1 (centres undefined) [Zopiclone]	1.13	0.987	0.952	0.842	1.03 (inactive)	1.02 (inactive)	0.989 (inactive)	0.98 (inactive)	1.02 (inactive)	0.979 (inactive)	0.99 (inactive)	0.988 (inactive)
